Source: PubChem BioAssay (National Center for Advancing Translational Sciences (NCATS))
DT40 TDP1 no CPT – qHTS for Inhibitors of human tyrosyl-DNA phosphodiesterase 1 (TDP1): qHTS in cells in absence of CPT; actives 15% (n = 420,000); DT40 Tdp1-/- hTDP1 cells, no CPT, ATP luminescence, 48 h; Potency, µM (top dose mostly 46.2 µM), for inactives: at the top dose activity change, negative = growth inhibition, most hits filed as inhibitors; AID 686978, 2013; further: potency means the concentration at half of the fitted maximal effect; on the % scale 0 is the no-effect control and ±100 the full control effect; nearly all actives have a fitted effect of over 55% in size
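Chicken DT40 Tdp1-/- cells complemented with human TDP1, screened without camptothecin (DMSO vehicle only), 400 cells/well. Compounds pin-transferred, cells incubated at 37 °C for at least 48 hr. Growth read as ATP-dependent luminescence (CellTiter-Glo, 30 min at RT).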
TDP1 cell CPT – growth inhibition of DT40 Tdp1-/-;hTDP1 cells with camptothecin (screen for TDP1 inhibitors); Potency, µM (titrated, usually from 46.2 µM), inactives show at the top dose activity change, negative = growth inhibition, most hits filed as inhibitors; AID 686979; actives 12% (n = 420,000); chicken DT40 Tdp1-/-;hTDP1 cells + 20 nM CPT, ATP luminescence, 48 h; further: potency means the concentration at half of the fitted maximal effect; on the % scale 0 is the no-effect control and ±100 the full control effect; nearly all actives have a fitted effect of over 55% in size
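Chicken DT40 Tdp1-/- cells stably complemented with human TDP1 were seeded at 400 cells/well in medium containing 20 nM camptothecin, exposed to pin-transferred compounds, and grown at 37 °C for at least 48 hr. Viability was read as ATP luminescence.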
TDP1 inh – inhibitors of human tyrosyl-DNA phosphodiesterase TDP1; recombinant TDP1, AlphaScreen DNA substrate cleavage; Potency, µM (series often up to 130 µM), for inactives: at the highest dose activity change, negative = inhibition, actives largely listed as inhibitors; actives 0.28% (n = 350,000); further: potency means the concentration at half of the fitted maximal effect; on the % scale 0 is the no-effect control and ±100 the full control effect; nearly all actives have a fitted effect of over 40% in size
Target sequence (Q9NUW8 whole entry, looked up): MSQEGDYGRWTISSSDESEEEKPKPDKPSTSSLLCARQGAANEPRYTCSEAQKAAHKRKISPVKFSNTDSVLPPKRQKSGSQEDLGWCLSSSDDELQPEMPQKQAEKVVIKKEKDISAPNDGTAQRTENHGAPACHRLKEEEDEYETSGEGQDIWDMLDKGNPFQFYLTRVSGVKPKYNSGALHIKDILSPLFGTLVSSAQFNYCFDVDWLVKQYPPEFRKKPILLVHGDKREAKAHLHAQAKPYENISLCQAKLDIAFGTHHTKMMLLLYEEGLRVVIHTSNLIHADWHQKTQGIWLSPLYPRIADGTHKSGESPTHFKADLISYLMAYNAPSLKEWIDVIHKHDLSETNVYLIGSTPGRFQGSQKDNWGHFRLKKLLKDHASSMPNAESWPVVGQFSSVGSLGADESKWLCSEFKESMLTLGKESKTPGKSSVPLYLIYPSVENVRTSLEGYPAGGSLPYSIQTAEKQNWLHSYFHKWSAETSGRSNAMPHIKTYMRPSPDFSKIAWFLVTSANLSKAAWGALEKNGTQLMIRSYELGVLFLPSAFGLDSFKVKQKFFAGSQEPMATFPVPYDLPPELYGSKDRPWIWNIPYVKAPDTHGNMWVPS
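E. coli-derived human Tdp1, 1 nM final. Cpd preinc 15 min RT; substrate 15 nM final, 5 min RT; AS bead mix 10 ug/ml final, 10 min RT. Signal loss = tyrosine-FITC cleavage. No-enzyme wells = max signal.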
HepG2 tox – counter-screen for TGF-b inhibitors: cytotoxicity in HepG2 cells; HepG2 CAGA-GFP viability, ATP luminescence, 18 h; Potency, µM (doses to about 46.1 µM), without a hit: top-dose activity change, negative = cytotoxicity, actives largely listed as cytotoxic; actives 0.76% (n = 410,000); further: potency means the concentration at half of the fitted maximal effect
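CellTiter-Glo luminescence gave cytotoxicity after 18 hours at 37 degrees C. The cells were HepG2 CAGA-GFP in 1% FBS DMEM, stimulated with 500 pg/mL TGF-beta after compound addition. %Activity was normalised to no-cell wells (complete cell-killing) and DMSO (no toxicity), and curves were fitted and classified.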
TGFb SMAD3 inh – inhibitors of TGF-b signaling. HepG2 CAGA-GFP TGF-b/SMAD3 reporter, GFP fluorescence, 18 h; TGF-beta stimulated, 500 pg/mL final. Potency, µM (top dose mostly 46.1 µM), without a hit: top-dose activity, negative = inhibition, usual class: inhibitors. actives 1.2% (n = 410,000); further: potency means the concentration at half of the fitted maximal effect; on the % scale 0 is the no-effect control and ±100 the full control effect; nearly all actives have a fitted effect of over 65% in size
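HEPG2 CAGA-GFP reporter cells (1000/well, DMEM with 1% FBS) received compounds, then recombinant TGF-beta at 500 pg/mL final for 18 hours at 37 degrees C. Per-cell GFP summed per well was normalised to unstimulated and stimulated DMSO controls before curve fitting.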
IL1B secr inh – inflammasome signaling inhibition, IL-1 beta readout; THP-1 LPS/ATP IL-1B secretion, AlphaLISA, 16 h; active compounds read low; activity change, % at 57.5 µM; actives 4.7% (n = 360,000); AID 743279; in the data active means activity change below about -50%; inconclusive means mostly about -30% to -49%; further: on the % scale 0 is the no-effect control and ±100 the full control effect
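THP-1 cells pretreated 1 hr with compounds (up to 57.5 uM final), then stimulated with LPS (250 ng/mL final) plus ATP (1.25 mM final); secreted IL-1B measured by AlphaLISA after 16 hr, decreased signal indicating inhibition.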
* = called active by the depositor; ? = inconclusive; . = no result shown; ! = not confirmed by another sample; [ ] = another dose, or the depositor's remark. In the library only some 18% were active in any assay of this set; here they are far more common. Unless noted, the call rests on the fitted dose curve; in most records, active means well fitted curve in the direction sought with a large enough effect; inconclusive means small, poorly fitted or top-dose-only effect, or another doubt; inactive means no such curve, though single readings can be large; an effect the other way counts as inactive or inconclusive.

SMILES	DT40 TDP1 no CPT	TDP1 cell CPT	TDP1 inh	HepG2 tox	TGFb SMAD3 inh	IL1B secr inh
COc1cc(Nc2c3c(nc4ccccc24)CCC3)cc(OC)c1OC	2.1µM*	1.8µM*	.	-29%	?	6
COc1ccc(-c2nc(-c3ccccc3)nc(N3CCN(C)CC3)c2C#N)cc1	?	?	2%	-6%	-8%	-21
CC1(C(=O)Nc2cnc3ccccc3c2)CCN1C(=O)CCc1ccccc1 (stereo not given)	18µM*	18µM*	.	-57%	-13%	-16
O=C(Nc1ccccc1F)c1nc(SCc2ccc(F)cc2)ncc1Cl	?	-18%	0%	-17%	-4%	.
CCCn1c2ccccc2c2cnn(CC(=O)N3CCN(c4ccccc4)CC3)c(=O)c21	?	?	1%	-15%	?	.
O=C(Nc1nc(-c2cccs2)cs1)c1ccc(Cl)cc1	15µM*	26µM*	5%	-38%	?	-6
CC(=O)Nc1ccccc1N(C)S(=O)(=O)c1ccc(C)cc1	23µM*	23µM*	-8%	-1%	-13%	24
Cc1cc(OC(C)C(=O)NNC(=O)Nc2ccc(F)cc2F)cc(C)c1Cl (stereo not given)	3%	-28%	2%	-31%	16µM*	?
Cc1ccc(C)c2c1cc(C)c1nnc(SCC(=O)N3CCCc4ccccc43)n12	15µM*	?	0%	-37%	-17%	-1
CC(=O)c1ccc(NC(=O)C2CCCN2S(=O)(=O)c2ccc(C)cc2)cc1 (stereo not given)	?	?	3%	1%	8%	124
OC(CN1C2=NCCCN2c2ccccc21)c1ccc(Cl)cc1 (stereo not given)	18µM*	?	5%	-13%	-2%	-8
Cc1ccc(-n2nc(C)c3c(C)c(CCC(=O)NCc4ccccc4)c(C)nc32)cc1	?	?	2%	15%	15%	21
CCOc1ccc(C(=O)C(C)OC(=O)c2cnc(C)cn2)cc1 (stereo not given)	4%	22%	.	3%	-1%	18
O=C(NCCN1CCOCC1)NC1(C(F)(F)F)Oc2ccc(Cl)cc2O1 (stereo not given)	13µM*	?	2%	-20%	0%	31
N#Cc1ccccc1NC(=O)c1ccc2c(Cl)c3c(nc2c1)CCCC3	?	?	4%	-21%	?	.
O=C(c1cn(Cc2ccccc2)nc1-c1cccnc1)N1CCN(Cc2ccccc2)CC1	-12%	?	1%	0%	-8%	-6
CCCSc1ncc(Cl)c(C(=O)Nc2sc3c(c2C(=O)NCCCOC)CCCC3)n1	11µM*	13µM*	.	-17%	-11%	.
COc1cccc(NC(=O)C2CCN(S(=O)(=O)c3ccc4c(c3)NC(=O)C(C)S4)CC2)c1 (stereo not given)	21µM*	21µM*	3%	-12%	?	26
CCCCCCN1C=CC(=C/C=C(\C#N)C(=O)OCC)C=C1	16µM*	?	6%	-7%	217%	0
Cc1nn2c(C)c(C(=O)N3CCN(c4ccc(Cl)cc4)CC3)cnc2c1-c1ccc(F)cc1	-2%	2%	7%	-2%	-4%	.
CCOc1ccc(OCCNCc2ccc(OC(C)C(=O)N(C)C)c(OCC)c2)cc1 (stereo not given)	3%	-8%	.	10%	0%	21
Cc1cccc2sc(NC(=O)CCNS(=O)(=O)c3cccc4nonc34)nc12	18µM*	?	9%	20µM*	?	?
CCc1cccc(CC)c1NC(=O)C1SC(=Nc2ccccc2C)C(c2nc3ccccc3s2)=C1N (stereo not given)	23µM*	?	10%	-52%	0%	6
O=C(Nc1cc(C(F)(F)F)cc(C(F)(F)F)c1)c1ccc(Cn2cc(C(F)(F)F)ccc2=O)cc1	16µM*	21µM*	8%	-27%	-2%	29
COCCCNc1nc2cc(OC)c(OC)cc2c2nc(-c3ccccc3)nn12	7.3µM*	15µM*	-1%	23%	21%	-4
SMILES	DT40 TDP1 no CPT	TDP1 cell CPT	TDP1 inh	HepG2 tox	TGFb SMAD3 inh	IL1B secr inh
CCOC(=O)c1cc(-c2ccccc2)n(CC(=O)Nc2ccc(OC)cc2)c1C	?	-29%	-1%	-1%	-18%	-9
COc1ccc(C(=O)NC(=S)Nc2ccccc2N2CCOCC2)cc1Br	18µM*	?	5%	-33%	0%	-22
COc1cc(C(=O)N(C)CC(=O)Nc2cccc(F)c2)ccc1OCc1ccccc1	?	?	-6%	-19%	4%	-3
Cc1cc(-c2nnc3sc(-c4ccc(Cl)cc4Cl)nn23)n[nH]1	?	?	2%	12%	13%	?
N#Cc1ccc2nc3c(nc2c1)CCCC3	-19%	-9%	.	15%	-1%	-7
CCCN(CCC)C(=O)c1cc([N+](=O)[O-])cc2c1-c1ccc([N+](=O)[O-])cc1C2=C(C#N)C#N	2.9µM*	5.2µM*	8%	-3%	-13%	0
COCCNC(=O)/C(C#N)=C/C(C)=C/c1ccccc1	-21%	-22%	1%	5%	2%	-83*
Cc1cccc(NC(=O)C(C)OC(=O)CNC(=O)C2CCCCC2)c1 (stereo not given)	-6%	-12%	.	-6%	-1%	-15
COC(=O)c1cc(OC)c(OC)cc1NC(=O)c1ccco1	?	?	3%	-12%	-10%	-62*
C/C(CS(=O)(=O)c1ccc(Cl)c(Cl)c1)=N/NC(N)=S	5.8µM*	18µM*	-1%	6%	?	32
O=C(CN(c1ccccc1)S(=O)(=O)c1ccccc1)Nc1ccccc1C(=O)NCc1ccco1	16µM*	?	-1%	-14%	-13%	0
Cc1c(Br)cccc1NC(=O)C1(C)CCN1C(C)C (stereo not given)	?	?	.	-3%	-24%	-12
Cc1ccc(C)n1-c1nnc(N2CCCC(C(=O)Nc3ccc(C(C)C)cc3)C2)s1 (stereo not given)	13µM*	21µM*	3%	-50%	7.9µM*	.
Cc1ccc(CCNS(=O)(=O)c2ccc3c(c2)CCN3C(=O)CCC(=O)O)cc1	3%	4%	5%	6%	1%	.
CCCCCCN1C[C@H](n2cc(C3CC3)nn2)[C@@H](O)C[C@@H]1c1ccccc1	9.2µM*	21µM*	.	-107%	?	7
